Shown are actives, neighbours in structure and some others; about 19% of the full set was active somewhere.
Gal4-VP16 FLuc = inhibits Gal4-VP16 luciferase reporter, ROR gamma counter-screen. Drosophila S2 Gal4-VP16 UAS-luciferase, luminescence, 20 h. Potency, µM (doses to about 53.6 µM), usual class: inhibitors. 310,000 compounds, 3.5% hits;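 also: Gal4-VP16 expression switched on by copper sulfate through the metallothionein promoter; nearly all actives have a fitted effect of over 50% in size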
DT40 TDP1 CPT = DT40-hTDP1 cell growth loss with CPT. chicken DT40 Tdp1-/-;hTDP1 cells + 20 nM CPT, ATP luminescence, 48 h. Potency, µM (highest dose often 46.2 µM), most hits filed as inhibitors. 420,000 compounds, 12% hits; also: nearly all actives have a fitted effect of over 55% in size
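Cell growth measured by CellTiter-Glo luminescence after a minimum 48 h, 37 C compound exposure with 20 nM CPT in Tdp1-knockout DT40 cells stably expressing hTDP1, seeded 400/well; qHTS titration format.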
TDP1 block = inhibitors of human tyrosyl-DNA phosphodiesterase TDP1; Q9NUW8; AID 485290; 350,000 compounds, 0.28% hits; Potency, µM (highest dose often 130 µM), hits mostly inhibitors; recombinant TDP1, AlphaScreen DNA substrate cleavage; also: nearly all actives have a fitted effect of over 40% in size
Target sequence (Q9NUW8 whole entry, looked up): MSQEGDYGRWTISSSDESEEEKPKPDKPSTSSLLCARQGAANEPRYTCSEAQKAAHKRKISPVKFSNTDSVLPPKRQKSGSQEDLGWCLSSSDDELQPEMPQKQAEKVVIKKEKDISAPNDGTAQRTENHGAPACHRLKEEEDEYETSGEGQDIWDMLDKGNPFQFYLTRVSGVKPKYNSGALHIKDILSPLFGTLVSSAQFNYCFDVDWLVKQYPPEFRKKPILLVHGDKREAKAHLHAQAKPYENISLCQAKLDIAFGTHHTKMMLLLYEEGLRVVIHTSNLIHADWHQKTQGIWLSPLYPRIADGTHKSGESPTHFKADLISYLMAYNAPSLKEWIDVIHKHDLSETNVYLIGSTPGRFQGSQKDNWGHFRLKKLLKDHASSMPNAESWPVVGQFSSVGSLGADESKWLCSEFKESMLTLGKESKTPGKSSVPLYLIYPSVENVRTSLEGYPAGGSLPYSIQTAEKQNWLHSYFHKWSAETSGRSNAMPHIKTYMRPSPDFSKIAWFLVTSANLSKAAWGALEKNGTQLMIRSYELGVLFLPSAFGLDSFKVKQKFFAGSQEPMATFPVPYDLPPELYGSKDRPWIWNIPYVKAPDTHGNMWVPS
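Tdp1 1 nM final; 15 min RT w/ cpd; substrate 15 nM, 5 min; beads 10 ug/ml, 10 min; AlphaScreen read. Neg ctrl: no enzyme.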
RORg inh = blocks mouse ROR gamma transcriptional activity. Potency, µM (series often up to 53.6 µM), usual class: inhibitors. AID 2551. P51450. 310,000 compounds, 5.4% hits. Drosophila S2 Gal4-RORgamma UAS-luciferase reporter, 20 h; also: nearly all actives have a fitted effect of over 60% in size
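Drosophila S2 cells stably expressing Gal4-DBD/mouse RORγ fusion under metallothionein promoter plus UAS-luciferase; compound 1 h, then 700 uM CuSO4 induction for 20 h at ambient temperature; inhibition read as reduced luminescence.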
DT40 TDP1 no CPT = qHTS for Inhibitors of human tyrosyl-DNA phosphodiesterase 1 (TDP1): qHTS in cells in absence of CPT; 420,000 compounds, 15% hits; DT40 Tdp1-/- hTDP1 cells, no CPT, ATP luminescence, 48 h; Potency, µM (doses to about 46.2 µM), hits mostly inhibitors; also: nearly all actives have a fitted effect of over 55% in size
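Compound effects on proliferation are scored in DT40 Tdp1-/-;hTDP1 cells in the absence of CPT. ATP levels (CellTiter-Glo luminescence) are recorded after a ≥48 hr, 37 °C incubation.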
Hits are given with their value; - = inactive; ? = inconclusive; . = no result shown; ! = a repeat was not active; [ ] = another dose, or the depositor's remark. Calls follow the shape of the dose curve; as a rule, active = well fitted curve in the direction sought with a large enough effect; inconclusive = small, poorly fitted or top-dose-only effect, or another doubt; inactive = no such curve, though single readings can be large; an effect the other way counts as inactive or inconclusive.

SMILES	Gal4-VP16 FLuc	DT40 TDP1 CPT	TDP1 block	RORg inh	DT40 TDP1 no CPT
O=C(COC(=O)C1CCN(S(=O)(=O)c2cccs2)CC1)Nc1ccc(F)c(F)c1F	.	-	-	.	-
Cc1ccc(NC2=NC(c3ccc(C)cc3)n3c(nc(C)cc3=O)N2)cc1 (stereo unspecified)	-	-	-	-	-
Cc1ccc(C)c(N2CCN(C(=O)C3CCN(c4nc5ccc(C)cc5[nH]4)CC3)CC2)c1	.	4.1µM	-	.	2.3µM
O=C(C=Cc1ccccc1)c1cccs1	.	18µM	.	.	16µM
CCc1ccc(-c2cc(C)no2)cc1S(=O)(=O)N1CCN(c2ccccn2)CC1	-	?	-	-	?
Cc1ccc(C(=O)Nc2ccnc(-c3cccnc3)n2)cc1	-	?	-	-	?
CC(=O)Nc1nc(-c2ccc(Br)s2)cs1	-	-	-	-	-
COc1cc(OC)c(S(=O)(=O)NCc2cccnc2)cc1NC(C)=O	-	-	-	-	-
CCOC(=O)C(c1ccccc1)N1CCN(c2ccc(OC)cc2)CC1 (stereo unspecified)	-	-	-	-	?
Cc1ccc(C)c(N2CCN(C(C(=O)NC3CCCC3)C(C)C)CC2)c1 (stereo unspecified)	.	18µM	.	.	21µM
CS[C@@H]1SC[C@H]2C(=O)N(C)C(C(C)C)C(=O)OC[C@@H](NC(=O)c3cnc4ccccc4n3)C(=O)N[C@@H](C)C(=O)N(C)[C@H]1C(=O)N(C)C(C(C)C)C(=O)OC[C@@H](NC(=O)c1cnc3ccccc3n1)C(=O)N[C@@H](C)C(=O)N2C (stereo partly specified)	-	.	-	0.04µM	.
CCc1ccc(NC(=O)COC(=O)c2nc3nc(C)cc(C)n3n2)cc1	.	-	-	.	-
Cc1cccn2c(=O)c3cc(C(=O)N(Cc4ccccc4)C(C)C)sc3nc12	.	16.4µM	-	.	20.6µM
COc1ccccc1-c1noc(-c2ccc(NC3CCCCC3)c([N+](=O)[O-])c2)n1	.	?	-	.	?
Cc1cc(C)c(C#N)c(SCc2ccccc2[N+](=O)[O-])n1	?	-	-	-	?
O=C(COC(=O)c1ccc(O)cc1)Nc1ccc2c(c1)OCO2	.	?	-	.	12µM
Cn1ccc2c(N(Cc3ccccc3)Cc3ccccc3)cc3c(c21)C1CCC3O1 (stereo unspecified)	.	?	.	.	18µM
O=[N+]([O-])c1ccc(Nc2nc(NCCN3CCOCC3)nc(Nc3ccc(Cl)cc3)n2)cc1	.	14µM	.	.	10µM
O=S(Cc1ccc(Br)cc1)Cc1nnc(SCc2ccc(Cl)cc2)n1-c1ccccc1 (stereo unspecified)	-	16.4µM	-	?	18.4µM
CCc1nc2ccc(C(=O)N3CCCCC3)cn2c1N(CCC(C)C)CCN(C)C	.	-	.	.	-
CCOC(=O)c1ccc(NC(=O)Cn2cccc2)cc1	-	15µM	-	?	16µM
Cc1nn2c(c1-c1ccc(Cl)cc1)N=C(c1ccco1)CC2c1ccccc1 (stereo unspecified)	-	14.6µM	-	-	?
Cc1cccc(OCC(=O)Nc2ccncc2)c1C	3.2µM	12µM	-	?	8.2µM
COc1ccc(-n2cc(C(=O)Oc3cc(C)cc(C)c3)c3ccccc3c2=O)cc1	.	?	-	.	?
Nc1cc2nsnc2cc1Br	-	5.8µM	-	13µM	5.8µM
SMILES	Gal4-VP16 FLuc	DT40 TDP1 CPT	TDP1 block	RORg inh	DT40 TDP1 no CPT
Cc1ccccc1NCc1nc2ccccc2n1C	.	-	-	.	-
COc1cc(C(=O)Nc2ccc3c(c2)OCCO3)ccc1-n1cnnn1	-	-	-	-	-
COc1ccc(NC(=O)CCS(=O)(=O)c2cccc3nonc23)cc1	-	-	-	-	-
Cc1cc2cc(CNC(=O)c3ccc(Br)o3)ccc2n1C	-	26µM	.	-	-
COc1ccc(OC)c(Nc2nc(C)nc3c2oc2ccccc23)c1	-	23µM	.	-	21µM
CCN1CCN(c2ncc3c(n2)CCN(Cc2ccc(OC(C)C)cc2)C3)CC1	.	?	-	.	?
CCOC(=O)C(C(=O)OCC)C(c1ccccc1)N1CCN(c2ccccc2)CC1 (stereo unspecified)	.	?	.	.	21µM
Cc1cc(OCC(=O)Nc2ccncc2)ccc1Br	?	?	-	-	23µM
O=C(CN1CCN(C(=O)c2ccccc2)CC1)Nc1ncc(Br)cc1Br	-	-	-	-	-
Cc1ccc(C(=O)Nc2ccc3nc(SCC(=O)N4CCc5ccccc54)sc3c2)cc1	.	?	-	.	?
O=C(NC(=S)Nc1ncc(Br)cc1Br)c1ccccc1	17.8µM	?	-	8.91µM	?
Oc1cc(-c2cccnc2)cc2cccnc12	.	.	-	.	.
CC(=O)N/N=C(/c1ccccc1)C(O)c1ccccc1 (stereo unspecified)	-	-	.	-	-
Cc1sc2ncnc(N/N=C/c3cccc(O)c3)c2c1C	?	-	-	?	-
CC(C)(C)c1ccc(C(=O)NCC(=O)NCC(C)(C)N2CCOCC2)cc1	.	-	-	.	-
c1ccc2cc(OCc3nc4ccccc4[nH]3)ccc2c1	?	?	-	?	?
O=C(COc1ccccc1)N1CCN(C(=O)Cc2ccccc2)CC1	-	-	-	-	-
O=C(Nc1ccccn1)c1c(O)c2cccc3c2n(c1=O)CCC3	-	14.6µM	-	-	14.6µM
Cc1ccc(NC(=O)Nc2nnc(SCC(=O)N3CCC(C)CC3)s2)cc1	.	?	-	.	23µM
O=C(NCc1ccc(Cl)cc1)C1CCCN(C(=O)c2ccc(Cl)cc2)C1 (stereo unspecified)	.	?	-	.	?
COc1cccc(N2CCN(C(=O)c3cn(Cc4ccccc4)nc3-c3cccnc3)CC2)c1	.	2.6µM	-	.	2.1µM
O=C(/C(=C(\O)c1ccccc1)c1nc2ccccc2[nH]1)c1ccccc1	?	-	.	7.9µM	?
O=C(NC(c1ccc(Cl)cc1)c1cnccn1)C1CCN(CCCc2ccccc2)CC1 (stereo unspecified)	.	23µM	.	.	?
CC(C)(C)c1ccc(C(=O)N2CCN(c3nc4ccccc4o3)CC2)cc1	-	9.2µM	-	-	6.51µM
C[C@H]1CN([C@@H](C)CO)S(=O)(=O)c2ccc(Br)cc2O[C@H]1CN(C)S(=O)(=O)c1ccccc1	.	16.4µM	.	.	16.4µM
Cc1ncccc1C(=O)N1CCCC(c2cc(C(=O)Nc3ccc(C(C)(C)C)cc3)no2)C1 (stereo unspecified)	.	13µM	.	.	12µM
CCn1c(SCC(=O)Nc2cc(C)on2)nc2c([nH]c3ccccc32)c1=O	?	?	-	?	18.4µM
CCCc1ccc(S(=O)(=O)N2CCC(c3nnc(-c4cccc(C)c4)o3)CC2)cc1	.	5.17µM	-	.	4.61µM
Cc1ccc(C)c(NC(=S)NCCCN2CCOCC2)c1	-	-	-	-	-
Cc1cccc(OCCNC(=S)NC(=O)c2cncc(Br)c2)c1	6.3µM	-	-	5µM	-
